“And” between values parts separate entries of the source, which are not always exact repeats. Equal entries are not always repeated. The whole screen tested about 5,500 compounds, of which about 2,000 (36%) were called active. Inconclusive results (about 18%) are left out. No stated cut-off is given here; in the data, active means normalized growth mostly below about 0.91 (no sharp cut-off); inconclusive means no clear call, values can overlap the other calls; inactive means mostly above about 0.92. The list shows a part of the results.
Assay: chemical genetic growth profiling, strain panel (AID 1159580);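 further: tested at 20 µM; growth read once vehicle control cultures reached saturation at 30 °C; 1 = growth at the plate median or of vehicle wells; lower values mean less growth of the strain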
Settings: S. cerevisiae deletion strains, growth OD

Measured: normalized growth

NC(=O)NCCCC(N)C(=O)O (configuration not stated)
inactive: locus YAL013W, strain DEP1, hits give low values 1.01 | locus YAL021C, strain ccr4, hits give low values 0.962 | locus YAL026C, strain drs2, hits give low values 1.01 | locus YAL030W, strain snc1, hits give low values 1.01 | locus YBL061C, strain skt5, hits give low values 1.01 | locus YBR009C, strain hhf1, hits give low values 1.05 | locus YBR021W, strain FUR4, hits give low values 1.01 | locus YBR023C, strain chs3, hits give low values 1.01 | locus YBR171W, strain sec66, hits give low values 0.99 | locus YBR229C, strain ROT2, hits give low values 1.01 | locus YBR231C, strain swc5, hits give low values 1.03 | locus YBR279W, strain paf1, hits give low values 1.01 | locus YCL011C, strain gbp2, hits give low values 0.996 | locus YCL016C, strain dcc1, hits give low values 1 | locus YCL029C, strain bik1, hits give low values 0.998 | locus YCL061C, strain MRC1, hits give low values 0.992 | locus YCL069W, strain vba3, hits give low values 0.996 | locus YCR088W, strain abp1, hits give low values 0.995 | locus YDL005C, strain med2, hits give low values 0.996 | locus YDL035C, strain GPR1, hits give low values 1.03 | locus YDL040C, strain nat1, hits give low values 1 | locus YDL074C, strain BRE1, hits give low values 1.06 | locus YDL101C, strain DUN1, hits give low values 1.03 | locus YDL134C, strain PPH21, hits give low values 1.02 | locus YDL185W, strain tfp1, hits give low values 0.994 | locus YDL192W, strain arf1, hits give low values 0.993 | locus YDR001C, strain nth1, hits give low values 0.989 | locus YDR069C, strain doa4, hits give low values 1.02 | locus YDR101C, strain arx1, hits give low values 0.988 | locus YDR137W, strain rgp1, hits give low values 0.986 | locus YDR150W, strain NUM1, hits give low values 1.02 | locus YDR159W, strain sac3, hits give low values 1.04 | locus YDR162C, strain NBP2, hits give low values 1.04 | locus YDR195W, strain ref2 1.02 | locus YDR297W, strain sur2, hits give low values 1.01 | locus YDR318W, strain mcm21, hits give low values 0.983 | locus YDR334W, strain swr1, hits give low values 0.982 | locus YDR335W, strain msn5, hits give low values 0.993 | locus YDR388W, hits give low values 0.992 | locus YDR392W, strain spt3, hits give low values 0.96 | locus YDR502C, strain sam2, hits give low values 0.993 | locus YEL003W, strain gim4, hits give low values 0.994 | locus YEL037C, strain rad23, hits give low values 0.995 | locus YEL061C, strain CIN8 (second series), hits give low values 0.999 | locus YEL061C, strain CIN8, hits give low values 1.01 | locus YER015W, strain faa2, hits give low values 1 | locus YER016W, strain bim1, hits give low values 1.01 | locus YER110C, hits give low values 0.988 | locus YER111C, strain swi4, hits give low values 1 | locus YER155C, strain BEM2 (second series), hits give low values 1.04 | locus YER155C, strain BEM2, hits give low values 1.01 | locus YER167W, strain BCK2, hits give low values 1.04 | locus YFR010W, strain ubp6, hits give low values 0.982 | locus YGL078C, strain dbp3, hits give low values 1 | locus YGL086W, strain mad1, hits give low values 0.997 | locus YGL167C, strain pmr1, hits give low values 1.03 | locus YGL173C, strain kem1, hits give low values 1 | locus YGL227W, strain vid30, hits give low values 0.998 | locus YGL240W, strain doc1, hits give low values 1.07 | locus YGL248W, strain PDE1, hits give low values 1.01 | locus YGL253W, strain hxk2, hits give low values 1 | locus YGR078C, strain PAC10, hits give low values 1.05 | locus YGR135W, strain pre9, hits give low values 1 | locus YGR229C, strain SMI1, hits give low values 1.02 | locus YGR252W, strain gcn5, hits give low values 0.98 | locus YHR013C, strain ard1, hits give low values 1.01 | locus YHR027C, strain rpn1, hits give low values 0.997 | locus YHR030C, strain SLT2, hits give low values 1.01 | locus YHR079C, strain IRE1 (second series), hits give low values 0.977 | locus YHR079C, strain IRE1, hits give low values 0.992 | locus YHR094C, strain hxt1, hits give low values 0.995 | locus YHR129C, strain ARP1, hits give low values 1.04 | locus YHR142W, strain chs7, hits give low values 0.93 | locus YHR200W, strain rpn10, hits give low values 0.994 | locus YIL066C, strain RNR3, hits give low values 1.02 | locus YIL073C, strain SPO22, hits give low values 1.01 | locus YIL125W, strain kgd1, hits give low values 0.987 | locus YIR030C, strain dcg1, hits give low values 0.993 | locus YJL092W, strain hpr5, hits give low values 0.979 | locus YJL095W, strain BCK1 (second series), hits give low values 1.01 | locus YJL095W, strain BCK1, hits give low values 1.05 and 1.01 | locus YJL115W, strain asf1, hits give low values 0.988 | locus YJL129C, strain trk1, hits give low values 0.973 | locus YJL134W, strain LCB3, hits give low values 1.01 | locus YJL154C, strain vps35, hits give low values 0.997 | locus YJL164C, strain tpk1, hits give low values 0.981 | locus YJL166W, strain qcr8, hits give low values 1.01 | locus YJL168C, strain set2, hits give low values 1 | locus YJL187C, strain SWE1 (second series), hits give low values 1.02 | locus YJL187C, strain SWE1, hits give low values 1 | locus YJR043C, strain POL32, hits give low values 1.03 | locus YJR066W, strain TOR1, hits give low values 0.964
